The record followed here is PubChem BioAssay (NCI).

Compounds without any hit were thinned out: in the full panel of roughly 79,000, 15% have a hit. A number with no mark means an inactive call. Active and inactive are the calls of the source. Rule as the data show it: active = growth inhibition above about 70%; inactive = the rest.

Experiment [1] in a line: NCI Yeast Anticancer Drug Screen. Data for the rad50 strain (AID 155).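 Also: 0% = growth of vehicle-only cultures of the same strain.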 The conditions noted are these: S. cerevisiae rad50 strain growth inhibition, hits give high values. Put shortly: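 Relative growth inhibition (compound vs vehicle) was measured in yeast with a defined repair-gene alteration.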
Experiment [2] can be described thus: NCI Yeast Anticancer Drug Screen. Data for the mec2-1 strain (AID 157). The conditions noted are these: S. cerevisiae mec2-1 strain, hits give high values. In outline:
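Strain: mec2-1 (DNA repair/cell cycle alteration). Compound exposure, then growth measured; inhibition expressed relative to vehicle.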

Experiment [3] is described as follows: NCI Yeast Anticancer Drug Screen. Data for the sgs1 mgt1 strain (AID 161).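 Also: 0% = growth of cultures given vehicle only.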 Particulars: S. cerevisiae sgs1 mgt1 strain, hits give high values. In outline: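 Read-out: growth inhibition vs vehicle controls. Cells: mutant yeast strain deficient in DNA damage repair.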
Experiment [4] can be described thus: NCI Yeast Anticancer Drug Screen. Data for the cln2 rad14 strain (AID 165).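 Also: 0% = growth equal to vehicle treated cultures.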 The conditions noted are these: S. cerevisiae cln2 rad14 strain, hits give high values. Put shortly:
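Compounds are applied to the cln2 rad14 yeast strain, and growth is then compared with that of vehicle-treated cultures to give inhibition.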

Experiment [5] in a line: NCI Yeast Anticancer Drug Screen. Data for the bub3 strain (AID 167). Particulars: S. cerevisiae bub3 mutant strain, hits give high values. In outline: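 Screening used yeast with an engineered genetic alteration affecting cell cycle control. Compound-exposed cultures were compared with vehicle cultures, and reduced growth was taken as inhibition.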
A short description of experiment [6]: NCI Yeast Anticancer Drug Screen. Data for the mlh1 rad18 strain (AID 175). The conditions noted are these: S. cerevisiae mlh1 rad18 strain growth inhibition, hits give high values. In outline:
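Read-out is yeast growth inhibition, calculated against vehicle-only controls. The compound was applied to a strain engineered with DNA damage repair alterations.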

[7] abbreviates: at 5.0 µM (retest, dose inferred, filed as 0.5).
Setting [8] is: at 50.0 µM (retest, dose inferred, filed as 5.0).

In the case of `CCCC(CC)c1cc(O)c(O)cc1C(CC)CCC` (configuration not stated), the growth inhibition in experiment [1] (setting [7]) was 1%; in experiment [1] (setting [8]), 56%; in experiment [1] (at 50.0 µM), 73% (active); in experiment [2] (setting [7]) it was -18%; in experiment [2] (setting [8]), 33%; in experiment [2] (at 50.0 µM) it was 69.5%. In addition, the growth inhibition in experiment [3] (setting [7]) is 9%; in experiment [3] (setting [8]), 29%; in experiment [3] (at 50.0 µM), 43.9%; in experiment [4] (setting [7]), -5%; in experiment [4] (setting [8]), 70% (active); in experiment [4] (at 50.0 µM), 79.8% (active). Moreover, the growth inhibition is -9% in experiment [5] (setting [7]); 54% in experiment [5] (setting [8]); 65.8% in experiment [5] (at 50.0 µM); 6% in experiment [6] (setting [7]); 62% in experiment [6] (setting [8]); 77.8% (active) in experiment [6] (at 50.0 µM).
As for `COc1ccc2c(Cc3ccc(Cl)cc3)cncc2c1O`, the growth inhibition in experiment [1] (setting [7]) was 5%; in experiment [1] (setting [8]), 91% (active); in experiment [1] (at 50.0 µM) it was 98.1% (active); in experiment [2] (setting [7]), 14%; in experiment [2] (setting [8]) it was 97% (active); in experiment [2] (at 50.0 µM) it was 99.2% (active). In addition, the growth inhibition in experiment [3] (setting [7]) is 15%; in experiment [3] (setting [8]), 96% (active); in experiment [3] (at 50.0 µM), 97.2% (active); in experiment [4] (setting [7]), 2%; in experiment [4] (setting [8]), 87% (active); in experiment [4] (at 50.0 µM), 99% (active). For the same molecule, the growth inhibition is 10% in experiment [5] (setting [7]); 93% (active) in experiment [5] (setting [8]); 99% (active) in experiment [5] (at 50.0 µM); 21% in experiment [6] (setting [7]); 96% (active) in experiment [6] (setting [8]); 99.1% (active) in experiment [6] (at 50.0 µM).
For `C[n+]1cc2c3ccccc3ccc2c2ccccc21`, the growth inhibition is 37% in experiment [1] (setting [7]); 79% (active) in experiment [1] (setting [8]); 59.3% in experiment [1] (at 50.0 µM); 37% in experiment [2] (setting [7]); 69% in experiment [2] (setting [8]); 53.2% in experiment [2] (at 50.0 µM). Further, the growth inhibition in experiment [3] (setting [7]) is 32%; in experiment [3] (setting [8]) it was 66%; in experiment [3] (at 50.0 µM), 75.2% (active); in experiment [4] (setting [7]) it was 26%; in experiment [4] (setting [8]) it was 45%; in experiment [4] (at 50.0 µM), 56%. The growth inhibition was 7% in experiment [5] (setting [7]); 57% in experiment [5] (setting [8]); 47% in experiment [5] (at 50.0 µM); 39% in experiment [6] (setting [7]); 83% (active) in experiment [6] (setting [8]); 40.3% in experiment [6] (at 50.0 µM).
Take `CCCCCCCCCCCCCCNCC(OCC)OCC`: the growth inhibition in experiment [1] (setting [7]) was 69%; in experiment [1] (setting [8]) it was 98% (active); in experiment [1] (at 50.0 µM), 90.7% (active); in experiment [2] (setting [7]), 62%; in experiment [2] (setting [8]), 99% (active); in experiment [2] (at 50.0 µM), 93.4% (active). The growth inhibition in experiment [3] (setting [7]) is 83% (active); in experiment [3] (setting [8]), 99% (active); in experiment [3] (at 50.0 µM) it was 93.2% (active); in experiment [4] (setting [7]), 61%; in experiment [4] (setting [8]), 98% (active); in experiment [4] (at 50.0 µM), 90.5% (active). Besides, the growth inhibition in experiment [5] (setting [7]) is 75% (active); in experiment [5] (setting [8]), 99% (active); in experiment [5] (at 50.0 µM) it was 91.5% (active); in experiment [6] (setting [7]), 85% (active); in experiment [6] (setting [8]), 98% (active); in experiment [6] (at 50.0 µM), 91% (active).
Consider `CSc1nc(=Nc2ccccc2)sn1-c1ccccc1`, for which the growth inhibition is 10% in experiment [1] (setting [7]); 98% (active) in experiment [1] (setting [8]); 98.8% (active) in experiment [1] (at 50.0 µM); 26% in experiment [2] (setting [7]); 98% (active) in experiment [2] (setting [8]); 99.5% (active) in experiment [2] (at 50.0 µM). Further, the growth inhibition in experiment [3] (setting [7]) was 27%; in experiment [3] (setting [8]), 98% (active); in experiment [3] (at 50.0 µM) it was 99.2% (active); in experiment [4] (setting [7]) it was 27%; in experiment [4] (setting [8]), 97% (active); in experiment [4] (at 50.0 µM) it was 99.4% (active). Moreover, the growth inhibition in experiment [5] (setting [7]) is 41%; in experiment [5] (setting [8]), 98% (active); in experiment [5] (at 50.0 µM), 99.3% (active); in experiment [6] (setting [7]) it was 15%; in experiment [6] (setting [8]), 98% (active); in experiment [6] (at 50.0 µM), 99% (active).
As to `c1ccc(C2=NOC3(c4ccccc4)SC4CCCCC4CN23)cc1` (configuration not stated), the growth inhibition in experiment [1] (setting [7]) was 6%; in experiment [1] (setting [8]), 97% (active); in experiment [1] (at 50.0 µM), 90.3% (active); in experiment [2] (setting [7]), -22%; in experiment [2] (setting [8]) it was 98% (active); in experiment [2] (at 50.0 µM), 93.7% (active). The growth inhibition in experiment [3] (setting [7]) was 10%; in experiment [3] (setting [8]), 97% (active); in experiment [3] (at 50.0 µM), 92.4% (active); in experiment [4] (setting [7]), 15%; in experiment [4] (setting [8]) it was 98% (active); in experiment [4] (at 50.0 µM), 90.4% (active). For the same molecule, the growth inhibition in experiment [5] (setting [7]) is 25%; in experiment [5] (setting [8]), 97% (active); in experiment [5] (at 50.0 µM) it was 90.2% (active); in experiment [6] (setting [7]), 8%; in experiment [6] (setting [8]), 98% (active); in experiment [6] (at 50.0 µM), 90.1% (active).
Regarding `S=c1c2cn[nH]c2nc2scc(-c3ccc(Cl)cc3)n12`, the growth inhibition in experiment [1] (setting [7]) is 1%; in experiment [1] (setting [8]) it was 98% (active); in experiment [1] (at 50.0 µM) it was 45.4%; in experiment [2] (setting [7]), -29%; in experiment [2] (setting [8]), 97% (active); in experiment [2] (at 50.0 µM) it was 49.7%. Moreover, the growth inhibition in experiment [3] (setting [7]) is -27%; in experiment [3] (setting [8]), 98% (active); in experiment [3] (at 50.0 µM) it was 65.9%; in experiment [4] (setting [7]) it was 24%; in experiment [4] (setting [8]), 98% (active); in experiment [4] (at 50.0 µM), 33.9%. For the same molecule, the growth inhibition in experiment [5] (setting [7]) is -4%; in experiment [5] (setting [8]), 97% (active); in experiment [5] (at 50.0 µM), 49%; in experiment [6] (setting [7]) it was 11%; in experiment [6] (setting [8]), 97% (active); in experiment [6] (at 50.0 µM), 30.6%.
On to `CC(C)(C)c1ccc(C(=O)C[n+]2ccc(Cl)c3ccc(Cl)cc32)cc1`, for which the growth inhibition in experiment [1] (setting [7]) was 0%; in experiment [1] (setting [8]), 98% (active); in experiment [1] (at 50.0 µM), 99% (active); in experiment [2] (setting [7]), 1%; in experiment [2] (setting [8]) it was 99% (active); in experiment [2] (at 50.0 µM), 99.3% (active). Moreover, the growth inhibition in experiment [3] (setting [7]) was 0%; in experiment [3] (setting [8]), 99% (active); in experiment [3] (at 50.0 µM) it was 62.9%; in experiment [4] (setting [7]), -2%; in experiment [4] (setting [8]), 97% (active); in experiment [4] (at 50.0 µM), 53.5%. In addition, the growth inhibition in experiment [5] (setting [7]) is 2%; in experiment [5] (setting [8]) it was 98% (active); in experiment [5] (at 50.0 µM), -1.75%; in experiment [6] (setting [7]), 1%; in experiment [6] (setting [8]) it was 99% (active); in experiment [6] (at 50.0 µM) it was 99.2% (active).
`O=C(CC1(O)CCCCC1)OC1CCCC1`: the growth inhibition is -1% in experiment [1] (setting [7]); 0% in experiment [1] (setting [8]); 58.3% in experiment [1] (at 50.0 µM); -1% in experiment [2] (setting [7]); -11% in experiment [2] (setting [8]); -13.2% in experiment [2] (at 50.0 µM). In addition, the growth inhibition in experiment [3] (setting [7]) is 1%; in experiment [3] (setting [8]), 0%; in experiment [3] (at 50.0 µM) it was 5.85%; in experiment [4] (setting [7]), -14%; in experiment [4] (setting [8]), 19%; in experiment [4] (at 50.0 µM), 62.8%. Further, the growth inhibition is 5% in experiment [5] (setting [7]); -10% in experiment [5] (setting [8]); -58.9% in experiment [5] (at 50.0 µM); 7% in experiment [6] (setting [7]); 10% in experiment [6] (setting [8]); 6.2% in experiment [6] (at 50.0 µM).
